Compound activity from PubChem.
HSV replic up: increases HSV replication in cells. HSV replication augmentation in cells, fold increase. maximum fold increase. 220,000 tested, 0.005% active. AID 1956; in the data active means maximum fold increase above about 1.5; inconclusive means no clear call, values can overlap the other calls; tested in PC3 cells
Insulin prom up: MIN6 insulin promoter up-regulation; MIN6 insulin promoter-GFP reporter, high-content imaging; stronger effect = higher value; z-score at 5 µM; 190,000 tested, 0.3% active; AID 1625;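 active means z-score above 3 at 5 µM with at least 500 cells counted in the well; inconclusive means wells under 500 cells, flagged as cytotoxic or low count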
INS promoter inh: TRM-6 insulin promoter activity inhibition; inhibition, % at 2 µM; TRM-6 cells (human fetal islet line), insulin promoter-eGFP reporter, imaging; reporter expression induced with tamoxifen; AID 1273; 130,000 tested, 0.9% active;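 active means inhibition above the mean plus 3 SD, with well images judged a real hit on visual review, cut at about 60% in these data, passing the limit was not always enough; inconclusive means inhibition over the cutoff but images rejected on review; inactive means inhibition not above the cutoff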
HMGR II inh: inhibitors of class II HMG-CoA reductase from Enterococcus faecalis. purified E. faecalis HMGR, NADPH absorbance 340 nm kinetic. inhibition, % at 10 µM. 190,000 tested, 0.41% active;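 active means inhibition above a set limit, the median over all tested compounds plus 3 SD, cut at about 9.5% in these data; inconclusive means no clear call, values can overlap the other calls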;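 further: enzyme runs in reverse so mevalonate oxidation gives rising NADPH absorbance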
A number is an active result; 0 = inactive; ? = inconclusive; - = no result shown; ! = not confirmed by another sample. Compounds with a hit are over-represented: about 1.1% of the library has one in this group of screens.

SMILES	HSV replic up	Insulin prom up	INS promoter inh	HMGR II inh
Cc1cc(C)nc(NS(=O)(=O)c2ccc(N/C=C\C(=O)c3ccc(Cl)cc3)cc2)n1	0	0	70.0	0
CCNC(=O)NCc1c(C)c(C)n(Cc2ccccc2)c1-n1cccc1	0	0	0	0
O=C(COC(=O)c1ccco1)NCC1CCCO1 (centres undefined)	0	3	0	0
CC1(C)Cc2c(c(N3CCOCC3)nc3sc(-c4ccc(C(=O)O)o4)c(N)c23)CO1	0	0	0	0
COc1ccc(C2/C=C\CN(S(=O)(=O)c3cccc4cccnc34)CC(=O)N2Cc2ccc(F)cc2)cc1 (centres undefined)	0	7.5	-	-
COc1ccc(C2OCC3(CO2)SC(N)=NC3=O)cc1 (centres undefined)	0	0	0	0
O=C(Nc1nccs1)c1ccc(COc2ccccc2Cl)o1	0	-	-	0
Cc1ccc(CNc2nc(-c3cccs3)nc3ccccc23)cc1	0	0	-	0
CCN(CC)C(=O)c1ccccc1NS(C)(=O)=O	0	0	-	0
O=C(Cn1nc(-c2ccc(Cl)cc2)c2ccccc2c1=O)Nc1cccnc1	0	0	0	0
CCOC(=O)C(CC)n1cnc2c(nnn2-c2ccc(OC)cc2)c1=O (centres undefined)	0	0	0	27.0
COc1cccc(NC(=O)N2CCN(c3nnnn3-c3ccccc3)CC2)c1	0	3.09	-	0
CN1C(=O)c2c(sc3c2CC(C)(C)SC3)N2CCN=C12	0	-	-	-
COCC(=O)N1CCN(c2nc3ccccc3o2)CC1	0	0	0	0
CCOC(=O)N1CCN(C(=S)NC)CC1	0	0	72	0
O=C(NC1CCCC1)C1c2ccccc2C(=O)N1CCCN1CCOCC1 (centres undefined)	-	0	60.0	0
Cc1ccc(-n2c(CNc3ccc(F)cc3)nnc2SCC(=O)N2CCCC2)cc1	0	0	0	0
COc1ccc(-c2nc(C#N)c(N3CCC(C(N)=O)CC3)o2)cc1OC	0	0	75	0
CCOC(=O)C1CCCN(c2c(N3CCN(c4ccccn4)CC3)c(=O)c2=O)C1 (centres undefined)	0	0	86	0
CC(=O)N1CCc2cc(Br)cc(S(=O)(=O)CCC(=O)N3CCN(c4ccccn4)CC3)c21	0	0	0	0
CCN(CC)c1ccc2cc(-c3nnc(-c4ccncc4)o3)c(=O)oc2c1	?	4.4	0	0
COc1cccc(NC(=O)N2CCCC2)c1	0	0	0	0
COc1nnc(-c2ccccc2)s1	0	0	0	0
CCSc1nc(CC)c2c(c1C#N)CCCC2	0	0	0	0
Cc1cc(C)c(NC(=O)c2ccc(CN3CCc4ccccc4C3)cc2)c(C)c1	0	0	0	0
SMILES	HSV replic up	Insulin prom up	INS promoter inh	HMGR II inh
CC(=O)N1CCN(Cc2nc3cc(NC(=O)c4ccccc4)ccc3n2C)CC1	0	3.4	0	0
COCCCN1C(=O)c2ccccc2C1C(=O)NC1CCCCCC1 (centres undefined)	0	0	0	0
Cc1ccc(Cl)cc1NC(=O)COC(=O)C12CC3CC(CC(C3)C1)C2	0	0	0	14!
Cc1cccc(NC(=O)CSc2nc3nc4c(cc3c(=O)n2-c2ccccc2)CCCC4)c1	0	0	0	0
CCOC(=O)c1nnn(-c2ccc(OC)cc2)c1N	0	-	0	15.5
CCC(C(=O)OC)n1cnc2c(nnn2-c2ccc(OC)cc2)c1=O (centres undefined)	0	0	0	0
CCOC(=O)CN1CC23C=CC(O2)C(C(=O)Nc2cc(OC)ccc2OC)C3C1=O (centres undefined)	0	4.2	-	0
O=C(Cn1cnc2ccccc2c1=O)Nc1ccc(-c2nnc3n2CCCCC3)cc1	0	-	93	0
COc1ccc(CN2CCC(CO)(Cc3ccccc3C(F)(F)F)CC2)c(F)c1	0	0	-	10.2
CCCc1ccc(OCC(=O)Nc2cc(S(=O)(=O)CC)ccc2O)cc1	0	0	-	10
CCOC(=O)C1(CCc2ccccc2)CCN(Cc2cccc3nccnc23)CC1	0	0	-	0
Cc1cccc(C(=O)c2c[nH]cc2-c2ccccc2)c1	0	0	0	0
C1CCC(C(CC2CCCCN2)C2CCCCC2)CC1 (centres undefined)	0	-	0	10
NC(=O)CSC1=Nc2ccccc2C2=NC(c3ccccc3)C(=O)N12 (centres undefined)	0	0	78.6	0
Cc1ccc(Cl)cc1N=C(N)N=C(N)N	0	0	-	14.9
CC(=O)Nc1ccc(Cc2nc3ccccc3[nH]2)cc1	0	0	-	16
O=C(Nc1cccs1)Nc1ccc(Br)cc1F	0	0	70	0
Cc1cc(C)nc(NS(=O)(=O)c2ccc(NC(=O)C3COc4ccccc4O3)cc2)n1 (centres undefined)	0	-	0	0
CC(NC(=O)C12CC3(C)CC(C)(CC(C)(C3)C1)C2)C(=O)O (centres undefined)	0	0	71	0
Cn1c(N)c(N2CCN(c3ccccc3)CC2)c(=O)[nH]c1=O	0	0	-	0
CC[n+]1c(C)n(-c2ccccc2)c2ccc(C(=O)OC)cc21	0	0	-	16
Cc1nn(-c2c(Cl)cc(Cl)cc2Cl)c(=O)c2ccccc12	0	3.4	0	0
NS(=O)(=O)c1ccc(NC(=O)COC(=O)C2CC(=O)N(Cc3ccccc3)C2)cc1 (centres undefined)	0	0	-	11
O=C(CNC(=O)c1ccccc1)NC1(C(=O)NC2CCCCC2)CCCCC1	0	0	0	0
CC(C)CSC1=NSC2=NC(=O)/C(=C\c3cccs3)C(=N)N12	0	0	0	0
SMILES	HSV replic up	Insulin prom up	INS promoter inh	HMGR II inh
Cc1ccc(-c2ccc(SCC(=O)c3ccccc3)nn2)cc1	0	0	-	0
COc1ccccc1C(=O)NCCn1cc(SCC(=O)Nc2cc(C)on2)c2ccccc21	0	0	0	12.6
C/C(=N\NC1=NCCN1)c1ccc(Cl)cc1	0	0	-	-
CC1=NNC(=O)C1CCC(=O)N/N=C/c1ccc(C)cc1 (centres undefined)	0	3.3	-	-
CCC(=O)OCC(=O)c1c(N)n(Cc2ccccc2)c(=O)n(C)c1=O	0	3.29	0	0
Cc1ccc(-n2cnc3sc(C)c(C)c3c2=O)cc1	0	0	0	13
O=C(Cn1nc(-c2ccccc2)c2ccccc2c1=O)Nc1cccnc1	0	0	77	0
Cc1cc(C)n(-c2ccc(OCC(=O)O)nn2)n1	0	3.3	0	0
CN(C)c1ncnc2c1ncn2C1OC(CO)C(O)C1O (centres undefined)	0	0	92	0
CNC(=O)c1ccc(-c2sc3nc(N4CCOCC4)c4c(c3c2N)CC(C)(C)OC4)o1	0	3.2	0	0
Cc1cc(C)c(S(C)(=O)=O)c(Sc2ccc(Cl)cc2)n1	0	0	0	0
CN(C)c1ccnc(SCc2ccccc2Cl)c1C#N	0	0	72.7	0
O=[N+]([O-])c1cccc(-n2cccc2/C=N/Nc2nc(N3CCCCC3)nc(N3CCCCC3)n2)c1	0	0	0	0
O=C(O)c1cc(-c2cccs2)nc2cc3c(cc12)OCCO3	0	-	86	0
CCOC(=O)CSc1nc2ccccc2n1CC(=O)N(C(C)C)C(C)C	0	0	-	0
CCC(C)(C)NC(=O)C(c1ccc(O)cc1)N(CCOC)C(=O)CCC(=O)Nc1nccs1 (centres undefined)	0	0	-	-
CC1=C(C(=O)Nc2ccc(Br)cc2)C(c2ccco2)NC(=O)N1 (centres undefined)	0	0	67.7	0
COc1ccc(Nc2cc(C)nc(N)n2)cc1	0	0	-	-
Cc1cc2nc(/C=C/c3nc4cc(C)c(C)cc4[nH]3)[nH]c2cc1C	0	0	-	-
